# Six1-Eya2 blk = qHTS Assay for Inhibitors of the Six1/Eya2 Interaction | Homeobox protein SIX1 (Homo sapiens) + Protein phosphatase EYA2 (Homo sapiens), … | AlphaScreen GST-Six1/His-Eya2 binding, biochemical; stronger effect = lower value | activity change, % (concentration not given with the values) | actives 0.56% (n = 360,000) | AID 651725, 2012; in the data active means activity change below about -65%; inconclusive means mostly about -30% to -63%; further: on the % scale 0 is the no-effect control and ±100 the full control effect
# Target sequence (O00167 whole entry, looked up): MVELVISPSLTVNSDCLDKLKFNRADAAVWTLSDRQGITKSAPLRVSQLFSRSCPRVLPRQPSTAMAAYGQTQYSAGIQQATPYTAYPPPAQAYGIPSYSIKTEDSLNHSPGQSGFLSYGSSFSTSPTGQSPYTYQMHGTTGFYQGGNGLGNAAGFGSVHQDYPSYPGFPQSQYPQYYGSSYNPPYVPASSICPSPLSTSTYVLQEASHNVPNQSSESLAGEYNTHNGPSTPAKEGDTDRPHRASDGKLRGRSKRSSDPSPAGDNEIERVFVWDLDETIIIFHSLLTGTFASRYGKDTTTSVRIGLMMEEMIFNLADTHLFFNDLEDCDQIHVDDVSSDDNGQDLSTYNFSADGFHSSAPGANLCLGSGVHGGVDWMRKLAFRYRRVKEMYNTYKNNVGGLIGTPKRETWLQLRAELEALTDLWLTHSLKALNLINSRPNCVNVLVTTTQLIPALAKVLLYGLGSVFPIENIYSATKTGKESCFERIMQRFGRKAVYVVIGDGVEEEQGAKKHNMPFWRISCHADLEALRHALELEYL
# Target sequence (Q15475 whole entry, looked up): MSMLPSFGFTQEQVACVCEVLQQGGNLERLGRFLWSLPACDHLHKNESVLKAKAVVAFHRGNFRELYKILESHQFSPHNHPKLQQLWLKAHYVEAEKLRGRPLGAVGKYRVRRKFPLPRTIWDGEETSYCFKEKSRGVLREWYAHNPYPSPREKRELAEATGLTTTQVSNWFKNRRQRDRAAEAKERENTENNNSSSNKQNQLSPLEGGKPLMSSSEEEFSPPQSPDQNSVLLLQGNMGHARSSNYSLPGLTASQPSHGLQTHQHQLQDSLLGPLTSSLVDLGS
#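 AlphaScreen luminescence read after one hour at 37 °C in darkness. Pin-transferred compounds met GST-Six1 and His-Eya2 protein (5X stock 250 nM/500 nM) plus glutathione donor and Ni-chelate acceptor beads (5X, 50 ug/mL).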
# G9a block = qHTS Assay for Inhibitors of Histone Lysine Methyltransferase G9a | actives 8.8% (n = 350,000) | AID 504332, 2011 | Potency, µM (top dose mostly 102 µM), without a hit: at the top dose activity, negative = inhibition, usual class: inhibitors | Histone-lysine N-methyltransferase EHMT2 (Homo sapiens), Q96KQ7 | G9a H3K9 monomethylation, AlphaScreen, 2 h; further: potency means the concentration at half of the fitted maximal effect; on the % scale 0 is the no-effect control and ±100 the full control effect; nearly all actives have a fitted effect of over 75% in size
#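 Enzyme 20 nM + cpd, 15 min RT; add b-H3K9 pep 500 nM / SAM 20 uM; 2 h RT; anti-H3K9me1 Ab 0.5 ug/mL + SA donor / anti-rabbit acceptor beads 20 ug/mL each, 10 min; AlphaScreen read.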
# JMJD2A Tudor inh = qHTS Assay for Inhibitors of JMJD2A-Tudor Domain; Lysine-specific demethylase 4A (Homo sapiens), O75164; Potency, µM (series often up to 114 µM), inactives show at the top dose activity change, negative = inhibition, hits mostly inhibitors; actives 4.4% (n = 390,000); AlphaScreen JMJD2A-Tudor / H3K4me3 peptide binding; further: potency means the concentration at half of the fitted maximal effect; on the % scale 0 is the no-effect control and ±100 the full control effect; nearly all actives have a fitted effect of over 50% in size
# HP1b binding inh = HTS for Inhibitors of HP1-beta Chromodomain Interactions with Methylated Histone Tails | AlphaScreen HP1-beta / biotin-H3K9me3 peptide binding | Potency, µM (series often up to 114 µM), for the others: at the highest dose activity change, negative = inhibition, most hits filed as inhibitors | actives 0.56% (n = 390,000) | Chromobox protein homolog 1 (Homo sapiens), P83916 | AID 540317, 2011; further: potency means the concentration at half of the fitted maximal effect; nearly all actives have a fitted effect of over 70% in size
#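 AlphaScreen: HP1-beta (50 nM) preformed 30 min with biotin-H3(1-18)K9me3 peptide (50 nM) in PBS pH 7.4, 0.01% Tween-20. Compound added for 30 min at RT, then streptavidin donor/nickel chelate acceptor beads (10 ug/mL) for 30 min.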
# BAZ2B block = qHTS Assay for Inhibitors of BAZ2B. AlphaScreen BAZ2B-H3K14Ac peptide displacement. actives 4.4% (n = 360,000). Potency, µM (top dose mostly 114 µM), without a hit: top-dose activity change, negative = inhibition, hits mostly inhibitors. Bromodomain adjacent to zinc finger domain protein 2B (Homo sapiens), Q9UIF8; further: potency means the concentration at half of the fitted maximal effect; on the % scale 0 is the no-effect control and ±100 the full control effect; nearly all actives have a fitted effect of over 60% in size
#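 BAZ2B 50 nM plus b-H3(5-23)K14Ac 50 nM, PBS pH 7.4/0.01% Tween-20, 30 min RT; compound added (max 110 uM), 30 min RT; streptavidin donor/Ni-chelate acceptor beads 10 ug/mL final, 20 min dark; AlphaScreen read.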
# CtBP-E1A blk = qHTS Assay for Inhibitors of the CtBP/E1A Interaction | CtBP / adenovirus E1A interaction (AlphaScreen) | AlphaScreen GST-E1A/His-CtBP binding, 1536-well; stronger effect = lower value | activity change, % (concentration not given with the values) | actives 0.49% (n = 340,000) | AID 651724, 2012; in the data active means activity change below about -65%; inconclusive means mostly about -30% to -63%; further: on the % scale 0 is the no-effect control and ±100 the full control effect
#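 AlphaScreen with 125 nM GST-E1A and 125 nM His-CtBP (5X stocks) in Tris pH 8.0, 300 mM NaCl, BSA, Tween 20, TCEP. Compounds preincubated 2 h at 37 deg C, then glutathione donor/nickel acceptor beads added for 1 h at 37 deg C in dark.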
# Starred values were filed as active, the others as inactive; u = inconclusive; x = no result shown; [ ] = remark or other dose. Hits are enriched below; roughly 10% of the tested compounds scored in any of these assays. Unless noted, the call rests on the fitted dose curve; in most records, active means well fitted inhibition curve with a large enough effect; inconclusive means small, poorly fitted or top-dose-only effect; inactive means no such curve, though single readings can be large or run the other way.
SMILES,Six1-Eya2 blk,G9a block,JMJD2A Tudor inh,HP1b binding inh,BAZ2B block,CtBP-E1A blk
COc1ccccc1-n1c(CNC(=O)COc2ccccc2)n[nH]c1=S,-1,u,7.1µM*,22%,-1%,-11
COc1cccc(OC)c1OCC(O)CN1CCN(c2ccccc2)CC1 (stereo not given),32,u,-16%,12%,-6%,9
O=C(Cc1ccccc1)Nc1ccc2c(c1)OC1(CCCC1)O2,-19,u,-34%,-8%,-39%,10
COc1ccc(N2CCN(CCCNC(=O)CC3Oc4ccc(C)cc4NC3=O)CC2)cc1 (stereo not given),-24,35µM*,u,-9%,u,-15
COc1cc(-c2nnc(COC(=O)c3ccc([N+](=O)[O-])o3)o2)cc(OC)c1OC,-18,x,x,x,x,-3
Cc1ccc(CSc2oc(-c3ccco3)nc2S(=O)(=O)c2ccc(C)cc2)cc1,x,-33%[59 µM],-20%,11%,-14%,x
O=C(CSc1ccc([N+](=O)[O-])cc1)NNC(=O)c1ccccc1F,-10,50µM*,-23%,5%,-17%,0
CN=C1N[C@H](c2ccccc2)N(c2ccccc2)S1,x,x,25µM*,u,x,x
C/C(CCc1oc2ccccc2c1-c1ccc(C)o1)=N/O,-15,u,56µM*,-28%,u,-10
O=C(O)C1CCCCC1C(=O)Nc1ccccc1Nc1ccccc1 (stereo not given),3,u,-18%,10%,-8%,2
CCc1c(C)sc(NC(=O)c2ccccc2[N+](=O)[O-])c1C(N)=O,-6,45µM*,-6%,15%,-6%,-4
CCCn1c2ccccc2c2nnc(SCCN3CCOCC3)nc21,-3,u,-24%,37%,-20%,-4
Cc1ccc(S(=O)(=O)NN2C(=O)/C(=C/c3ccc(F)cc3)SC2=S)cc1,-1,-8%,-19%,12%,-27%,7
Cn1c(/C(C#N)=C/c2ccc(O)cc2)nc2ccccc21,-1,x,-10%,24%,-7%,0
COCCn1c(SCCN2CCCCC2)nc2ccccc2c1=O,3,u,2.2µM*,u,u,-4
CCCCn1c(-c2ccc(Cl)cc2)nc2c(=O)n(C)c(=O)[nH]c21,14,-36%[12.7 µM],-6%,13%,-7%,9
CCn1c(O)c(C=Nc2ccccc2)sc1=O,7,-31%,-21%,40%,-21%,3
O=C(NC1(C(F)(F)F)C(=O)Nc2c1c(=O)[nH]c(=O)n2Cc1ccco1)C1CCCCC1 (stereo not given),-1,79µM*,79µM*,3%,3%,-1
CCOC(=O)c1nc(Nc2ccc(C(=O)OCC(C)C)cc2)c2ccccc2n1,x,4%[59 µM],-4%,38%,-1%,x
CC(C)(C)c1cc(NCCCn2ccnc2)n2ncc(-c3ccccc3)c2n1,-1,u,u,10%,56µM*,0
COc1ccc(Cl)cc1NC(=S)NCc1ccc(S(N)(=O)=O)cc1,-2,13%[59 µM],-2%,34%,-6%,0
CC1(C)CC(=O)C(CC2C(=O)CC(C)(C)CC2=O)C(=O)C1,8,22µM*,-9%,28%,-3%,3
Nc1ccc2c(c1)OC1(CCCC1)O2,-21,35µM*,45µM*,-39%,40µM*,-29
O=C(c1ccccc1)N1CCn2c1nc1ccccc12,-3,-7%[0.501 µM],56µM*,5%,5%,1
Cc1ccc(NS(=O)(=O)c2ccc3c(c2)OCCCO3)cc1S(=O)(=O)N1CCOCC1,5,-22%[2.33 µM],-18%,33%,1%,-7
SMILES,Six1-Eya2 blk,G9a block,JMJD2A Tudor inh,HP1b binding inh,BAZ2B block,CtBP-E1A blk
CN1CC(C(=O)O)Cc2c1ccc1ccccc21 (stereo not given),-17,20µM*,-17%,24%,-33%,-28
O=C(NCCc1ccc(Cl)cc1)C(=O)NCC(c1ccco1)S(=O)(=O)c1ccccc1 (stereo not given),x,18%[59 µM],-4%,41%,4%,x
COc1ccccc1C1NC=C([N+](=O)[O-])C=C1[N+](=O)[O-] (stereo not given),1,3.5µM*,u,u,45µM*,-1
CCOC(=O)c1csc(N)c1-c1ccc([N+](=O)[O-])cc1,-18,11µM*,u,-28%,u,x
CCc1ccc(OCC(=O)N2CCN=C2c2ccccc2)cc1,-2,6%,5%,28%,7%,3
O/C(=C\Sc1nnc(Cc2ccccc2)o1)c1ccc(F)cc1,1,31%,-8%,21%,u,7
CC(=O)C1=C(S(=O)(=O)c2ccc(C)cc2)CS(=O)(=O)C1,-14,1.3µM*,22µM*,14µM*,u,-2
COc1ccc(N(CC(=O)NCCc2ccc(OC)c(OC)c2)S(=O)(=O)c2c(C)noc2C)cc1,-1,47%,-11%,32%,-19%,1
O=c1c(-c2ccccc2)nc2cnc(Nc3ccccc3)nc2n1Cc1cccs1,x,27%[0.501 µM],x,x,x,x
CC(C)(C)C(=O)OCOP(=O)(COCCn1cnc2c(N)ncnc21)OCOC(=O)C(C)(C)C,x,6.3µM*,x,x,x,x
COc1ccc(S(=O)(=O)NNC(=S)NCCc2ccccc2)c(OC)c1,1,33%,-6%,30%,-19%,4
Cc1cc(C(=O)OCC(=O)NC2CCCCC2)c(C)o1,7,3%,-13%,21%,u,1
O=C(CCS(=O)(=O)c1nc(-c2ccc3c(c2)OCO3)cc(C(F)(F)F)n1)Nc1ccc(F)c(Cl)c1,x,3%[59 µM],-8%,38%,4%,x
Cc1cc(=O)n(C)c(=O)n1CCCCCN1CCCC1,6,u,2.5µM*,u,50µM*,7
COc1ccc(NC(=O)c2ccco2)cc1NC(=O)COc1ccccc1Cl,x,26%[59 µM],-4%,30%,1%,x
CCN(C(=O)Cn1nc(Cc2ccncc2)c2ccccc2c1=O)c1cccc(Cl)c1,x,-6%[59 µM],-25%,23%,-15%,x
